HIV RNase H inh-1: inhibitors of HIV-1 reverse transcriptase RNase H; inhibition, % at 10 µM; AID 565; RT-RNase H RNA/DNA duplex cleavage, fluorescence; 65,000 compounds, 1.9% hits; in the data active = inhibition above about 50%
RmlCD inh mix: RmlC/RmlD inhibition, mixture screen | RmlC/RmlD coupled enzyme inhibition, 384-well mixture HTS | inhibition, % at 5.5 µM | 110,000 compounds, 0.39% hits | AID 1532; in the data active = inhibition above about 30%, passing the limit was not always enough; inconclusive = no clear call, values can overlap the other calls
HIV RNase H inh-2: confirmation of HIV-1 reverse transcriptase RNase H inhibitors; 1,000 compounds, 39% hits; shares compounds with HIV RNase H inh-1; inhibition, % at 10 µM; Recombinant RT RNase H, fluorescent RNA/DNA duplex cleavage; in the data active = inhibition above about 48%; inconclusive = no clear call, values can overlap the other calls
A number is an active result; - = inactive; ? = inconclusive; . = no result given. Many of the other results were omitted from the sample, so hits are more common in it than they were.

SMILES	HIV RNase H inh-1	RmlCD inh mix	HIV RNase H inh-2
O=C(CSC1=NS(=O)(=O)c2ccccc21)Nc1ccccc1	55	-	-
CC(C)C[C@H]1C(=O)N2CCCC2[C@]2(O)O[C@](NC(=O)[C@@H]3C=C4c5cccc6[nH]cc(c56)CC4N(C)C3)(C(C)C)C(=O)N12 (stereo partly specified)	.	-	.
c1ccc(-n2ncc3c2ncn2nc(-c4ccco4)nc32)cc1	60	-	68
O=C(NCc1cccc(Br)c1)C1CC(c2ccccc2C(F)(F)F)=NO1 (stereo unspecified)	.	-	.
O=C1C=C(c2cc3ccccc3s2)CCC1	.	-	.
COc1cc(Cn2c(N)c(C#N)c3nc4ccccc4nc32)cc(OC)c1	-	.	.
CCOC(=O)c1c(NC(=O)c2csc(C)c2)sc(C(C)=O)c1C	-	.	.
CCOC(=O)C1=C(C)N(CCC(=O)O)C(=O)NC1c1ccccc1Cl (stereo unspecified)	.	-	.
O=c1ccc(/C=C/c2ccccc2)nn1Cc1ccccc1Cl	.	-	.
CCn1c(=O)cc(SCC(=O)N2CCOCC2)c2ccccc21	-	-	.
c1cncc(-c2noc(CC3CCCCC3)n2)c1	.	-	.
CC1CCN(S(=O)(=O)c2ccc(NC(=O)Cn3nnc(-c4ccccc4)n3)cc2)CC1	70	-	68
CCc1nc2ccc(C)cc2c(C(=O)NC2CCCCC2C)c1C (stereo unspecified)	.	-	.
COc1cc(OC)c(C2C(C#N)=C(N)OC3=C2C(=O)CC(C)C3)cc1OC (stereo unspecified)	-	-	.
C#Cc1ccc([C@@H]2C=C(C(=O)NCc3ccccc3)O[C@H](OCCCCO)C2)cc1	.	-	.
Cc1cccc(NC(=O)CSc2nnc(-c3ccc(S(=O)(=O)N4CCCC4)cc3)o2)c1	-	-	.
CC1(C)Cc2c(C#N)c(N3CCN(C(=O)c4ccco4)CC3)nc(-c3ccco3)c2CS1	55	-	.
Cc1cccc(OCC(=O)Nc2nonc2NC(=O)COc2cccc(C)c2)c1	.	-	.
CCO[C@H]1OC(C(=O)N2CCOCC2)=C[C@@H](C2CC2)[C@@H]1CCCO	.	-	.
CCOC(=O)c1c(NC(=O)c2ccco2)sc2c1CCCCC2	-	-	.
N#Cc1c(N)n(CCOC(=O)c2cccc(Br)c2)c2nc3ccccc3nc12	-	-	.
CC1CCCC/C1=N\NS(=O)(=O)c1ccc(Br)cc1 (stereo unspecified)	.	-	.
CCCc1cc(C(=O)Nc2sc(C)c(C)c2C(=O)OCC)no1	86	-	67
O=c1[nH]c(=O)n(Cc2ccco2)c2c1C(C(F)(F)F)(C(F)(F)F)N=C(CCC1CCCCC1)N2	.	-	.
CSc1nc(-c2ccccc2)nn1C(=O)c1ccc(C)cc1	.	-	.
SMILES	HIV RNase H inh-1	RmlCD inh mix	HIV RNase H inh-2
Cc1cccc(NC(=O)CCc2ccc(S(=O)(=O)NC3CCCCC3)cc2)c1	.	-	.
Cc1cc(C)cc(OCC(=O)Nc2nonc2NC(=O)COc2cc(C)cc(C)c2)c1	78.1	-	66.6
c1ccc(CCn2c(C3CC3)nc3ccccc32)cc1	.	-	.
COc1ccc(-c2nnc(NC(=O)C3CCCO3)s2)cc1 (stereo unspecified)	.	-	.
COc1cccc(C2CC(=O)N3CN(c4ccccc4F)CSC3=C2C#N)c1 (stereo unspecified)	76	-	-
O=C(CSc1nc2ccccc2c(=O)n1NC(=O)Cc1ccccc1)NCc1ccccc1Cl	.	-	.
COc1ccc(OC)c(NC(=O)CN2C(=O)c3ccccc3S2(=O)=O)c1	-	-	.
Cc1ccc(NC(=O)c2ccc3c(c2)N(CC(=O)N2CCCCC2)C(=O)C(C)(C)O3)cc1	-	-	.
O=C(c1nc(-c2ccccc2)n(-c2ccccc2)n1)N1CCCCCC1	-	-	.
CCOC(=O)c1sc(NC(=O)CSc2nc(-c3ccco3)cc(C(F)(F)F)n2)c(C#N)c1C	76	-	?
Cc1cc(C)c2nc3s/c(=C/c4ccccc4)c(=O)n3c2c1	.	-	.
COc1cccc(C2CC(=O)N3CN(c4cccc(Cl)c4C)CSC3=C2C#N)c1OC (stereo unspecified)	-	-	.
S=c1nc(C2CC2)[nH]c2ccccc12	84	-	69
COc1ccc(CCn2c(=N)c(C#N)cc3c(=O)n4ccccc4nc32)cc1	55	.	-
COc1ccc(NCc2nnc(SCC(=O)c3ccc(OC)cc3)o2)cc1	.	-	.
NC(=O)c1ccccc1Nc1nc(NCCO)nc(N2CCCC2)n1	.	-	.
Oc1ccc(C=Nc2ccc3ncccc3c2)c(O)c1	53.1	-	-
Fc1ccc(-n2nnnc2-c2cnc(-c3cccs3)nc2C(F)(F)F)cc1	.	-	.
COc1ccc(CN(Cc2cc3cc4c(cc3[nH]c2=O)OCO4)C(=O)NC2CCCCC2)cc1	-	-	.
CN(C(=O)CSc1nc2ccccc2n1CCc1ccccc1)C1CCS(=O)(=O)C1 (stereo unspecified)	85.9	-	-
COc1cccc(C=Nc2ccc3c(c2)OCCO3)c1O	-	.	.
CN(C(=O)CSc1nnc2ccccn12)C1CCS(=O)(=O)C1 (stereo unspecified)	.	-	.
c1ccc2sc(SN3CCOCC3)nc2c1	79.2	-	-
O=C(c1ccccc1)c1nc2ccccc2n(CCCn2c(=O)c(C(=O)c3ccccc3)nc3ccccc32)c1=O	.	-	.
CCOc1ccc(NC(=O)c2ccc(F)cc2F)cc1	.	-	.
SMILES	HIV RNase H inh-1	RmlCD inh mix	HIV RNase H inh-2
CSCSC1=C(C#N)C(c2ccccc2Cl)C(C(C)=O)=C(C)N1 (stereo unspecified)	70	-	-
O=C1C2C3C=CC(C3)C2C(=O)N1CNc1ccccn1 (stereo unspecified)	.	-	.
CCOc1cc2[nH]c(=O)n(CC3CCC(C(=O)NCCC(C)C)CC3)c(=O)c2cc1OCC (stereo unspecified)	68	.	?
CCCCn1c(CN2C(=O)c3ccccc3C2=O)nc2ccccc2c1=O	90	-	54
CC1(C)Cc2[nH]c(=S)c(C#N)cc2CO1	70	-	65
COc1ccc(-c2cc(C(=O)Nc3c(C)nn(Cc4ccc(Cl)cc4)c3C)no2)cc1	62	-	-
COc1ccc(CCn2c(=N)c(C(=O)N3CCN(C)CC3)cc3c(=O)n4ccccc4nc32)cc1	-	-	.
CCOC(=O)C1=C(CSc2nc(-c3ccccc3)ccc2C#N)OC(N)=C(C#N)C1c1ccccc1 (stereo unspecified)	.	-	.
CN=C(c1ccco1)n1c(=S)nc(-c2ccco2)n(C)c1=S	55	-	?
CCOC(=O)Nc1ccc2c(c1)Sc1ccccc1N2C(=O)CCN1CCOCC1	-	-	.
COc1ccc(Cn2nnnc2C(c2ccccc2OC)N2CCC(C(N)=O)CC2)cc1 (stereo unspecified)	-	-	.
COc1ccc(C2C=C(c3ccc(Cl)cc3)Nc3nc(NC(C)=O)nn32)cc1 (stereo unspecified)	56	.	-
Cc1ccc(C)n1-c1cccc(C(=O)O)c1	71	-	?
Cc1cc(NS(=O)(=O)c2ccc(NC(=O)Cc3cccs3)cc2)no1	-	-	.
COc1ccc(Cn2nnnc2C(c2cc3cccc(C)c3[nH]c2=O)N2CCOCC2)cc1 (stereo unspecified)	54	-	-
O=C(NCc1cccc(C(F)(F)F)c1)C1CC(c2ccc(C(F)(F)F)cc2)=NO1 (stereo unspecified)	.	-	.
COc1ccc(N2CCn3c2nc2c3c(=O)n(CCCc3ccccc3)c(=O)n2C)c(OC)c1	-	-	.
COc1ccc(N2C(=O)N(Cc3cccc(F)c3)c3ccccc3S2(=O)=O)cc1	.	-	.

From PubChem BioAssay
